This passage reports log2 fold change results from the supplement of paper PMC10849652.

Of roughly 7,900 targets only a part is listed; those with a hit were picked by preference. About 0.6% of all pairs of compound and target were hits.

Chain of UniProt Q96EU6 (Q96EU6 whole entry, looked up): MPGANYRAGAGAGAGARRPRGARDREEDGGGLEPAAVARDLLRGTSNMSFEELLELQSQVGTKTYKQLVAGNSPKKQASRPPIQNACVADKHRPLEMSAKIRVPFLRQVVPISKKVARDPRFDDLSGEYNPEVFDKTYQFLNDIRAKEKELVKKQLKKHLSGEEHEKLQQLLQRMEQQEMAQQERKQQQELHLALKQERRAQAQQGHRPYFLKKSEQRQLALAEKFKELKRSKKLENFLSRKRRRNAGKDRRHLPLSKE
Chain of UniProt Q8NBN7 (Q8NBN7 whole entry, looked up): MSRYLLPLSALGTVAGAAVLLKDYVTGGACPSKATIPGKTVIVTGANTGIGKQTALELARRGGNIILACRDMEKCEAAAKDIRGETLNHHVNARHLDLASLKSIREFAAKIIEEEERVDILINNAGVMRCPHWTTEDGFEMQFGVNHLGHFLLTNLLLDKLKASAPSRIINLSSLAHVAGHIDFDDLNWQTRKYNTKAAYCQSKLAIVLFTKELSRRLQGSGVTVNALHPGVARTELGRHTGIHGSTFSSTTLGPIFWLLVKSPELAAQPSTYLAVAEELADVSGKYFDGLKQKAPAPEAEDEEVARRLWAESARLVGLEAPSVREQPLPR
Chain of UniProt Q9HB40 (Q9HB40 whole entry, looked up): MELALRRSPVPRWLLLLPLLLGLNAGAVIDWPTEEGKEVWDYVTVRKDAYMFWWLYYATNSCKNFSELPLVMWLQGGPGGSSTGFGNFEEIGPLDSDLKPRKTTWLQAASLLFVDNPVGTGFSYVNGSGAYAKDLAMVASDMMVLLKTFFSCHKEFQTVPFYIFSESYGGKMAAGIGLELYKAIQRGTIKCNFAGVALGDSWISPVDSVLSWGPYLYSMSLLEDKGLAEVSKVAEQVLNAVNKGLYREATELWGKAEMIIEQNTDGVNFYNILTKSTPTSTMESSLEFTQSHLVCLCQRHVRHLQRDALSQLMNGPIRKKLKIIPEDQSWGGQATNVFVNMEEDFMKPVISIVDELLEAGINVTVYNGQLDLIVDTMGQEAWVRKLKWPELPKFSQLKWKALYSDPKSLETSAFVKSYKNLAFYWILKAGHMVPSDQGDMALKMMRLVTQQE
Chain of UniProt Q9NTZ6 (Q9NTZ6 whole entry, looked up): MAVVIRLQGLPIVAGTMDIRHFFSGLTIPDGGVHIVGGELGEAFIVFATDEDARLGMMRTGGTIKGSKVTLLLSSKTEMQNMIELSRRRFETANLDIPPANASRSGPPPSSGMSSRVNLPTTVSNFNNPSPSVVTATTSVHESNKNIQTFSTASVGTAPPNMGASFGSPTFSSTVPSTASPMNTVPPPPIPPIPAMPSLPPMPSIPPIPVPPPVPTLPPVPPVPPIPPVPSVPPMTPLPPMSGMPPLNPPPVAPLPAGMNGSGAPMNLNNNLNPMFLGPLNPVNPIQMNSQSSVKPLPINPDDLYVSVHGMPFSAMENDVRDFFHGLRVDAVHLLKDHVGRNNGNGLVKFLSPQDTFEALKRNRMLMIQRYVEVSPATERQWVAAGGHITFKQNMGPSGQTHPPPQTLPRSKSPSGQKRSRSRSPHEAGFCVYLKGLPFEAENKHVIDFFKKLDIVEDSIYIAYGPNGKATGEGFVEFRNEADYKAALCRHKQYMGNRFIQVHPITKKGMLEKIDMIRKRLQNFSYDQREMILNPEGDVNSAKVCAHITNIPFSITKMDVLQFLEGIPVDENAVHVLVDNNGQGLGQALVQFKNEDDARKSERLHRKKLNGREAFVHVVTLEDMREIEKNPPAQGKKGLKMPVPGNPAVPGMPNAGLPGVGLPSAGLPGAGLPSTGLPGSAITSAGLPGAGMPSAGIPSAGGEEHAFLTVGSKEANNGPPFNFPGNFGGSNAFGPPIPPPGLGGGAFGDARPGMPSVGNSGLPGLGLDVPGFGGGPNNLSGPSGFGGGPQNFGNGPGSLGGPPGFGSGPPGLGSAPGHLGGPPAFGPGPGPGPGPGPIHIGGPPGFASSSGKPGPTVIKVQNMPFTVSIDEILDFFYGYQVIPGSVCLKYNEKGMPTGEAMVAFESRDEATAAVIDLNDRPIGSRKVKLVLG
Chain of UniProt Q15382 (Q15382 whole entry, looked up): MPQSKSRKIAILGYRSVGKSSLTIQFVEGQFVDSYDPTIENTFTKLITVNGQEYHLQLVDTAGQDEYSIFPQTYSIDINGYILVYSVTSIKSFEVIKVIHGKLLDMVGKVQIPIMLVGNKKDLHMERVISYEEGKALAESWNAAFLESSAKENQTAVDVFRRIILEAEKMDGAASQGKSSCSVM
Chain of UniProt P43003 (P43003 whole entry, looked up): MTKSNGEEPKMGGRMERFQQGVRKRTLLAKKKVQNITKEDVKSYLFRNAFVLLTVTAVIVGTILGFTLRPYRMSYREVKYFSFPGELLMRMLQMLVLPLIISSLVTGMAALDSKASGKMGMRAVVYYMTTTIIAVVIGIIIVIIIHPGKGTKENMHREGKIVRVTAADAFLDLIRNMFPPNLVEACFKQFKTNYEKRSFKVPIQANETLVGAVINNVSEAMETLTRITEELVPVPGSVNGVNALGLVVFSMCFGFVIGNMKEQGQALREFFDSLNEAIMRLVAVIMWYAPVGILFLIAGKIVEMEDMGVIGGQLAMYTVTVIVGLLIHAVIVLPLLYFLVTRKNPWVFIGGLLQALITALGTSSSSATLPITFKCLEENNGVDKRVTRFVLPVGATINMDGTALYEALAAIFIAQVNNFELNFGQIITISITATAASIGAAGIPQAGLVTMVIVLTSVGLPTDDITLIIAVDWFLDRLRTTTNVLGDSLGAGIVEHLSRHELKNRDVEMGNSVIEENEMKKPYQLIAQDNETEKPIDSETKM
Chain of UniProt Q99496 (Q99496 whole entry, looked up): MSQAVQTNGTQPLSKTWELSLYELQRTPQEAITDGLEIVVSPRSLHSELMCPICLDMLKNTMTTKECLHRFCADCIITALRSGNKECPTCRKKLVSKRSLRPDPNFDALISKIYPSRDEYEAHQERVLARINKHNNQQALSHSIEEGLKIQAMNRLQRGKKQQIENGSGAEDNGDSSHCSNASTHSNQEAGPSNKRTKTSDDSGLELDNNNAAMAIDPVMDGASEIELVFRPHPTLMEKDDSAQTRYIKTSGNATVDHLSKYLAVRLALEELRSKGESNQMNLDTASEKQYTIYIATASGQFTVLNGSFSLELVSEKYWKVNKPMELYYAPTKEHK
Chain of UniProt Q15349 (Q15349 whole entry, looked up): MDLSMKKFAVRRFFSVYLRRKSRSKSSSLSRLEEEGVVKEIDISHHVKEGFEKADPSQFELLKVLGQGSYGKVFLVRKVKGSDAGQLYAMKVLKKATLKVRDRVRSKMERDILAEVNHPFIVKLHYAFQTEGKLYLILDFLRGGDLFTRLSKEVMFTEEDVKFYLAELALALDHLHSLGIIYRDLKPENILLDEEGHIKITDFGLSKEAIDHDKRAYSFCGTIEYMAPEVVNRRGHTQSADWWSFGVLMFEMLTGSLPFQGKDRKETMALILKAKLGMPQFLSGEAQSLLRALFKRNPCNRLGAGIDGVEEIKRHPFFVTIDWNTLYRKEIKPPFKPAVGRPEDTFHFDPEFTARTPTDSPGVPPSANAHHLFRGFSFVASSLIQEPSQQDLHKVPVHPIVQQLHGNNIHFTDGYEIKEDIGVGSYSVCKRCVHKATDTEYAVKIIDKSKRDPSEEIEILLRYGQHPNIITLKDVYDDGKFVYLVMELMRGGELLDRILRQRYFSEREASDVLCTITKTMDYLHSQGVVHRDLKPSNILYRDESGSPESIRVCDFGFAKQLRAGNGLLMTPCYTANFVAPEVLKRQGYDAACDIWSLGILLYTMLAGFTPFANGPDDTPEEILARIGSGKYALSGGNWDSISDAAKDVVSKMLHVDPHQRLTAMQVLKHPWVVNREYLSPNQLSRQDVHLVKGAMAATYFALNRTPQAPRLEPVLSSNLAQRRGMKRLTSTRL
Chain of UniProt Q96EV2 (Q96EV2 whole entry, looked up): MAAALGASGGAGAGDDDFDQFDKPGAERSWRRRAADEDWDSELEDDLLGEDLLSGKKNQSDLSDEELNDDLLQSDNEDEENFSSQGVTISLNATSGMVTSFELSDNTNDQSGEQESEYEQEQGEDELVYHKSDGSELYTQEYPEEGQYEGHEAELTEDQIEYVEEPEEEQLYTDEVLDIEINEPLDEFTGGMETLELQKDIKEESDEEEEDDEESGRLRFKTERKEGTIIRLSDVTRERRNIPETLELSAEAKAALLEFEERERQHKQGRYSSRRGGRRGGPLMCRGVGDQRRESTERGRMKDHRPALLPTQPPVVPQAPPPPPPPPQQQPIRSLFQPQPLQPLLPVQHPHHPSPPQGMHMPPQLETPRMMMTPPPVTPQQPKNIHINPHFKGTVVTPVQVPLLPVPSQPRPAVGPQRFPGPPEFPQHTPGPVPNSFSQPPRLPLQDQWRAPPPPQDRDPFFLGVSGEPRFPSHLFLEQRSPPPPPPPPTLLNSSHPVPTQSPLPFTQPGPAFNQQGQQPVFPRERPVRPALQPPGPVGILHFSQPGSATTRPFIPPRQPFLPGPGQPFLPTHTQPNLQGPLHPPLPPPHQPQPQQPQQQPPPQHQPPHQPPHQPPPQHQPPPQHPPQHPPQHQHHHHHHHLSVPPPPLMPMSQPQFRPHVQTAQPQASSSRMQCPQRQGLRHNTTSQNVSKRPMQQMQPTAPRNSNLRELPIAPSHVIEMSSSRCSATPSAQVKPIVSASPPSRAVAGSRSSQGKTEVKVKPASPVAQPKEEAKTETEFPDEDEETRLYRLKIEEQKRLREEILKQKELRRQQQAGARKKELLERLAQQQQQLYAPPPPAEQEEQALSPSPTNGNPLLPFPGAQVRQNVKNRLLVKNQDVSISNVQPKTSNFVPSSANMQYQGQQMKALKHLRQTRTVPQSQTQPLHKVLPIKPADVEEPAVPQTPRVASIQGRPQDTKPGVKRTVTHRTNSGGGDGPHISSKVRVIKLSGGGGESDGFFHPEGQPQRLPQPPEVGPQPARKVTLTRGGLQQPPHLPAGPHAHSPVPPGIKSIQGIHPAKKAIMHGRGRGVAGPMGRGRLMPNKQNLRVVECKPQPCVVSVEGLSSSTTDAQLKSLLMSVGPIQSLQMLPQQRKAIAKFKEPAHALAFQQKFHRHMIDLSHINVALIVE

Compound in this assay: c1cn2cc(-c3ccc4cn[nH]c4c3)nc(Nc3ccc(N4CCOCC4)cc3)c2n1 [entospletinib]
As to the kind of experiment: log2 fold change, soluble protein after heating vs DMSO (PISA); higher = thermal stabilisation; K562 cells, 10 uM, 30 min; active = over 0.2 and 3.5 SD of the protein, either way, in both replicates (recomputed). The procedure, abridged:
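Values are thermal stability changes relative to control samples and are taken from duplicates. They are stated as log2 fold changes. Before quantification by TMTpro 16plex LC-MS/MS with equalised channel sums, K562 cells at 2×10^6 cells/mL were treated with 10 μM compound for 30 min, heated in aliquots for 3 min across 48°C-58°C, pooled, extracted in PBS with 0.5% NP-40 at 4°C, and centrifuged at 21,000xg for 90 min to give the soluble supernatant.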
RRP36 (UniProt Q96EU6): the log2 fold change is 0.118 (inactive).

Regarding RAB3IL1 (UniProt E9PK89), the log2 fold change was -0.039 (inactive).

For RPS6KA2 isoform 2 (UniProt Q15349), the log2 fold change was 0.013 (inactive).

Consider SCPEP1 (UniProt Q9HB40), for which the log2 fold change was 0.004 (inactive).

With S100A10 (UniProt P60903), the log2 fold change was -0.102 (inactive).

On to RPS27A (UniProt P62979), for which the log2 fold change is 0.222 (inactive).

On to RBM33 (UniProt Q96EV2), for which the log2 fold change was 0 (inactive).

For SLC1A3 (UniProt P43003), the log2 fold change was 0.028 (inactive).

For the target RAPGEF4 (UniProt Q8WZA2), the log2 fold change is -0.14 (inactive).

In the case of RNF2 (UniProt Q99496), the log2 fold change was -0.003 (inactive).

In the case of RBM12 (UniProt Q9NTZ6), the log2 fold change is -0.055 (inactive).

RHEB (UniProt Q15382): the log2 fold change is -0.073 (inactive).

On to RDH13 (UniProt Q8NBN7), for which the log2 fold change is -0.009 (inactive).

For RPS21 (UniProt P63220), the log2 fold change is -0.016 (inactive).
